Bioassay records as filed in PubChem.
ROC1-CUL1 inh = inhibitors of human ROC1-CUL1 ubiquitin ligase activity. P62877+Q13616. in vitro K48 di-Ub FRET, acceptor:donor ratio, 45 min. inhibition, % at 10 µM. actives 0.6% (n = 140,000). AID 1347404; in the data active = inhibition above about 25%
Target sequence (P62877 whole entry, looked up): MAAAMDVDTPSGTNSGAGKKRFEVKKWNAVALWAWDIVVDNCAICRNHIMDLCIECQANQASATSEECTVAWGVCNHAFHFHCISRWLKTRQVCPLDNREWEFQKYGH
Target sequence (Q13616 whole entry, looked up): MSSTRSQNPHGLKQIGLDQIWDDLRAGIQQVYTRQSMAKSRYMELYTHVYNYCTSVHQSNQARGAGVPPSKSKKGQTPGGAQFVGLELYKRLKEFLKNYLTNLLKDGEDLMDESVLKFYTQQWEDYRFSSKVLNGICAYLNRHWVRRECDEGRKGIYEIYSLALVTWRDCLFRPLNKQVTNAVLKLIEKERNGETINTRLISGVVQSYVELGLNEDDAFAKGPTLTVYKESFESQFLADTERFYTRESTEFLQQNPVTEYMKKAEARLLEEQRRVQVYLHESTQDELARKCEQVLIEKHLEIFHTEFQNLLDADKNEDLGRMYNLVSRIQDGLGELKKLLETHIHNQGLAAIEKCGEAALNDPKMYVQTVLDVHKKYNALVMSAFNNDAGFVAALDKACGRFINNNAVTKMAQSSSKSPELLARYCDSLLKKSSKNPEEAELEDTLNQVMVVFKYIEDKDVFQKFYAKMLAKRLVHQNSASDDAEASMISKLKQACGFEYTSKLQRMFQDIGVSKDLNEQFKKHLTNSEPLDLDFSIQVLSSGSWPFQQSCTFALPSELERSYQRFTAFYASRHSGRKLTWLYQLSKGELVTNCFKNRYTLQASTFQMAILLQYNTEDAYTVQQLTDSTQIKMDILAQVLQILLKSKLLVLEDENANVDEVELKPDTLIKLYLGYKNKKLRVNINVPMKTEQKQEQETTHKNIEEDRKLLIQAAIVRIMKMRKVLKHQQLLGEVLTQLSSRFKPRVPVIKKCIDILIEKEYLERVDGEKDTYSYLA
* = called active by the depositor. The sample as a whole holds a higher share of hits than the screen did.

Results for Cc1ccc(C(C)C)c(OCC(=O)NNC(=O)c2ccccc2C(=O)O)c1 ?
ROC1-CUL1 inh: -1

How did COc1cccc(/C=N/NC(=O)c2cc(C34CC5CC(CC(C5)C3)C4)[nH]n2)c1O do in these assays?
ROC1-CUL1 inh: -3

Results for COc1cccc(C=Nc2ccc(C(N)=O)cc2)c1O ?
ROC1-CUL1 inh: 3

What do the screens show for `CCOc1cc(/C=C2\C(=O)NN(c3ccccc3)C2=O)cc(Br)c1OCc1ccccc1C`?
ROC1-CUL1 inh: 30*

What do the screens show for `OCCCN1c2ccccc2Nc2cc(-c3ccccc3)nnc21`?
ROC1-CUL1 inh: -16

How did Cc1ccc(S(=O)(=O)N2CCCCCC2)cc1C(=O)NC1CCCCC1 do in these assays?
ROC1-CUL1 inh: -1

How did COc1ccc(C(Cc2ccccc2)NC(=O)c2cccc(I)c2)cc1OC (stereo unspecified) do in these assays?
ROC1-CUL1 inh: -2

Results for CC(=O)c1c(C)oc2c1cc(NS(=O)(=O)c1ccc(Br)cc1)c1ccccc12 ?
ROC1-CUL1 inh: 3

What do the screens show for `Cc1cc(NC(=O)Nc2cccc(F)c2)n(-c2ccc(OC(F)(F)Cl)cc2)n1`?
ROC1-CUL1 inh: -4

Results for COc1cc(/C=C2\SC(=S)N(/N=C/c3cc(OC)c(O)cc3Cl)C2=O)c(Cl)cc1O ?
ROC1-CUL1 inh: 46*

Results for O=C(O)Cc1ccccc1Sc1ccc(Cl)cc1 ?
ROC1-CUL1 inh: -12

What do the screens show for `CCc1ccc(CNc2ccc(O)cc2)cc1`?
ROC1-CUL1 inh: -15

Results for CC1(C)CC(O)(C2(O)CC(C)(C)NC(C)(C)C2)CC(C)(C)N1 ?
ROC1-CUL1 inh: -1

Results for O=C(COc1ccc(Cl)cc1)O/N=C(\c1ccccc1)c1ccncc1 ?
ROC1-CUL1 inh: 1

Results for COCCN1C(=O)C(Cc2ccc(-c3cccc(C(=O)O)c3)o2)=NC1=S ?
ROC1-CUL1 inh: 35*

What do the screens show for `O=C(O)C#CC12CC3CC(CC(C3)C1)C2`?
ROC1-CUL1 inh: 0

How did Cc1sc2nc(SCC(=O)c3ccc(O)c(O)c3)[nH]c(=O)c2c1C do in these assays?
ROC1-CUL1 inh: 67*

How did O=C(NCCC1=CCCCC1)c1cc(-c2ccco2)nc2ccccc12 do in these assays?
ROC1-CUL1 inh: 42*

What do the screens show for `N#Cc1[nH]c2sc3c(c2c1N)CCCC3`?
ROC1-CUL1 inh: -5

How did CC(C)C(=O)NC(NCc1ccco1)C(Cl)(Cl)Cl (stereo unspecified) do in these assays?
ROC1-CUL1 inh: 3

How did CCc1c(C)[nH]n(-c2nc3ccccc3s2)c1=O do in these assays?
ROC1-CUL1 inh: 6

How did O=C(CN1C(=O)S/C(=C\c2ccc(Cl)cc2)C1=O)Nc1ccc(C(=O)O)cc1 do in these assays?
ROC1-CUL1 inh: 5

What do the screens show for `Nc1c(C(=O)NCC(c2ccccc2)c2ccccc2)sc2nc(-c3ccncc3)ccc12`?
ROC1-CUL1 inh: -12

How did Cc1cc(C)n2nc(C(=O)N3CCC4(CCCN(CC(C)(C)C)C4)C3)cc2n1 (stereo unspecified) do in these assays?
ROC1-CUL1 inh: 29*

Results for CCNC(=O)c1cc2c(=O)n3ccccc3nc2n1CCCOC ?
ROC1-CUL1 inh: -4

What do the screens show for `COc1cc(Cl)cc(C=C2C(=O)N(C)C(=O)N(C)C2=O)c1O`?
ROC1-CUL1 inh: -10

How did Fc1ccc(-c2nnc3c(Cl)nc4ccccc4n23)cc1 do in these assays?
ROC1-CUL1 inh: 11

How did COc1cc(C2C(C(=O)c3cc4ccccc4o3)C(=O)C(=O)N2c2nc3c(C)cc(C)cc3s2)ccc1OCc1ccccc1 (stereo unspecified) do in these assays?
ROC1-CUL1 inh: 4

What do the screens show for `Cc1c(Cl)cccc1NC(=O)C(F)(F)F`?
ROC1-CUL1 inh: -4

What do the screens show for `CN(C(=O)c1ccccn1)C(Cc1ccccc1)C1CCN(C(=O)c2scc3c2CCCC3)CC1` (stereo unspecified)?
ROC1-CUL1 inh: 0

What do the screens show for `Cc1[nH]n(-c2ccccc2)c(=O)c1C(c1ccco1)c1c(C)[nH]n(-c2ccccc2)c1=O`?
ROC1-CUL1 inh: 5

How did C/C=C/c1nc(SC)c(C#N)c(=O)[nH]1 do in these assays?
ROC1-CUL1 inh: 62*

What do the screens show for `COc1ccc2c(=O)c(=O)c2c1`?
ROC1-CUL1 inh: 72*

How did Cc1ncc2c(c1-c1noc(Cn3c(=O)oc4ccccc43)n1)CCNC2 do in these assays?
ROC1-CUL1 inh: 6

What do the screens show for `O=C1CC(=O)c2sc3nc(-c4cccs4)cc(-c4ccc(F)cc4)c3c2N1`?
ROC1-CUL1 inh: 26*

How did O=C(Nc1cccc2ccccc12)c1nn2c(c1Cl)NC(c1ccc(Br)cc1)CC2C(F)(F)F (stereo unspecified) do in these assays?
ROC1-CUL1 inh: -1

What do the screens show for `COCc1cc(/C=N/NC(=O)Cc2ccc(Cl)cc2)ccc1OC`?
ROC1-CUL1 inh: 2

How did COc1cc(/C=C2\C(=O)N(c3cccc(F)c3)N=C2C)ccc1O do in these assays?
ROC1-CUL1 inh: 0

How did Cc1[nH]n(-c2ccccc2)c(=O)c1C(C[N+](=O)[O-])c1ccc(F)cc1 (stereo unspecified) do in these assays?
ROC1-CUL1 inh: 59*

What do the screens show for `CC(C)CCCC(C)C1CCC2[C@@H](C(=O)O)C([C@@]3(C)CCC=CC3=O)CC[C@]12C` (stereo partly specified)?
ROC1-CUL1 inh: 97*

How did O=[N+]([O-])c1ccsc1C1OCCO1 do in these assays?
ROC1-CUL1 inh: -8

Results for CCc1ccc(-c2[nH]c3c(c2-c2sc(C)c(C(=O)OC)c2O)c(=O)[nH]c(=O)n3C)cc1 ?
ROC1-CUL1 inh: 7

Results for Fc1cc(F)cc(-c2cn(CC3CCN(C[C@H]4CCCN4)CC3)nn2)c1 ?
ROC1-CUL1 inh: -3

How did Cn1nccc1C(=O)NC(C)(C)CC(C)(C)C do in these assays?
ROC1-CUL1 inh: 1

How did CCCCC1=NN(C(=O)CCc2ccccc2)C(O)(C(F)(F)F)C1 (stereo unspecified) do in these assays?
ROC1-CUL1 inh: 3

Results for CC(=O)c1ccccc1Sc1ccc(Cl)cc1 ?
ROC1-CUL1 inh: 8

How did O=C(N/N=C/c1cccc(Cl)c1Cl)c1ccc(Br)cc1 do in these assays?
ROC1-CUL1 inh: 0

What do the screens show for `Cc1cccc2oc3ccccc3c(=O)c12`?
ROC1-CUL1 inh: 0

How did CC(C)Oc1ccc(CC2=NC(=S)NC2=O)cc1 do in these assays?
ROC1-CUL1 inh: 4

What do the screens show for `COc1ccc(C2C(C(=O)Nc3ccc(C)cc3C)C(C)=Nc3nc(SC)nn32)cc1OC` (stereo unspecified)?
ROC1-CUL1 inh: 1

What do the screens show for `CCOc1ccc2cc(S(=O)(=O)O)ccc2c1N`?
ROC1-CUL1 inh: 8

What do the screens show for `CC(C)CNCC(=O)N(C1CCCCC1)C1CCCCC1`?
ROC1-CUL1 inh: -3

Results for Clc1cccc(OCCOCCN2CCCC2)c1Cl ?
ROC1-CUL1 inh: 1

What do the screens show for `O=C(Nc1ccc(OCCCc2ccccc2)cc1)c1cccnc1`?
ROC1-CUL1 inh: 0

Results for O=C(c1ccccc1)C1C(c2ccccc2)C1c1ccc(Cl)cc1 (stereo unspecified) ?
ROC1-CUL1 inh: 5
